From PubChem BioAssay
ELG1 genotoxic: induces genotoxicity in HEK293T cells with luciferase-tagged ELG1 | 1.3% of 330,000 active | AID 504466 | HEK293T ELG1-luciferase reporter, luminescence, 16 h | Potency, µM (highest dose often 46 µM), usual class: activators; further: nearly all actives have a fitted effect of over 60% in size
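Quantitative HTS format in 1536-well plates. HEK293T ELG1-luciferase reporter cells receive test compound and are incubated 16 hr at 37 °C, 5% CO2; ONE-Glo added, 30 min room temperature, then luminescence read.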
Rab9 promoter act: activators of Rab9 promoter | Huh7 Rab9 promoter-luciferase reporter, luminescence, 24 h | Potency, µM (highest dose often 9.22 µM), usual class: activators | 2.8% of 320,000 active; further: nearly all actives have a fitted effect of over 60% in size
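Quantitative HTS format; Huh7 Rab9-luciferase reporter cells (1500/well) receive compound 2 h post-plating, incubate 24 h at 37 °C, then get luciferase reagent for 10 min before luminescence reading.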
Luc counter: Kinase-Glo luciferase inhibition (counter-screen); Q27757; Kinase-Glo luciferase, ATP luminescence, 8 min; Potency, µM (titrated, usually from 38.3 µM), most hits filed as inhibitors; 0.28% of 200,000 active; further: nearly all actives have a fitted effect of over 60% in size
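Inhibition of Kinase-Glo luciferase light generation was assessed at 10 uM ATP in pH 7.2 imidazole buffer, with luminescence measured after eight minutes at ambient temperature.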
NPC1 prom act: NPC1 promoter activation; AID 485313; Huh7 NPC1 promoter luciferase reporter, 24 h; Potency, µM (top dose mostly 9.22 µM), most hits filed as activators; 2.4% of 320,000 active; further: nearly all actives have a fitted effect of over 60% in size
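Stable NPC1-promoter luciferase Huh7 line; cpd (DMSO) 24 h, 37 °C, 5% CO2; Amplite luciferase reagent 10 min RT; luminescence readout. qHTS format.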
FLuc modulator: firefly luciferase modulation, counter-screen for miR-21 project; 6.9% of 360,000 active; Potency, µM (top dose mostly 57.5 µM), usual class: inhibitors; purified FLuc, Km substrates, luminescence inhibition; further: nearly all actives have a fitted effect of over 55% in size
Target sequence (P08659 whole entry, looked up): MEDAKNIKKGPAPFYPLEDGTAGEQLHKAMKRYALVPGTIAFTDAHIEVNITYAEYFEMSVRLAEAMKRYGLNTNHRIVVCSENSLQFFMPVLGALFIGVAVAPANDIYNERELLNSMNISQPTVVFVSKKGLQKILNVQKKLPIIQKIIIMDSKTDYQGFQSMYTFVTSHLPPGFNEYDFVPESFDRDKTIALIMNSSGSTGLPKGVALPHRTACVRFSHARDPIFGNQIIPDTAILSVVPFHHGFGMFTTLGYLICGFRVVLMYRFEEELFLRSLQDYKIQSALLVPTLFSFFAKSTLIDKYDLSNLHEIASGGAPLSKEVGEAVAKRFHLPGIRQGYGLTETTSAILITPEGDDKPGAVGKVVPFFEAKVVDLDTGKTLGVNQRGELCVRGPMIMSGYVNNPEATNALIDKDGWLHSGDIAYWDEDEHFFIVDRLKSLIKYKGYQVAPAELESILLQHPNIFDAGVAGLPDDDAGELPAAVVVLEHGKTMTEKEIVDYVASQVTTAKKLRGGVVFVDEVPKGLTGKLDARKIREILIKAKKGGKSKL
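Purified P. pyralis luciferase (10nM final) with 10uM D-luciferin and 10uM ATP (Km levels) in 50mM Tris acetate pH 7.5, 10mM Mg acetate, 0.01% Tween-20, 0.05% BSA; qHTS 6-point titration, ~60 µM downward; luminescence read.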
SMN2 splice enh: enhancers of SMN2 splice variant expression; HEK293 SMN2-luciferase splicing reporter, luminescence, 30-36 h; Potency, µM (doses to about 46.1 µM), usual class: activators; 2.8% of 210,000 active; further: nearly all actives have a fitted effect of over 55% in size
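HEK293 cells carry an SMN2 […]–luciferase reporter in which exon 7 inclusion puts luciferase in frame. Cells were plated 10-12 h before compound addition, then incubated 30-36 h at 37C. ONE-Glo luminescence was read; sodium butyrate at 4.5 mM final served as control.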
Numbers stand for hits; i = inactive; ? = inconclusive; nt = no result shown; [ ] = another dose, or the depositor's remark. A selection: hits, their analogues and other compounds. The true share with any hit is near 7.5%. The call rests on the fitted dose curve; in most records, active means well fitted curve in the direction sought with a large enough effect; inconclusive means small, poorly fitted or top-dose-only effect, or another doubt; inactive means no such curve, though single readings can be large; an effect the other way counts as inactive or inconclusive.

SMILES | ELG1 genotoxic | Rab9 promoter act | Luc counter | NPC1 prom act | FLuc modulator | SMN2 splice enh
COC(=O)Nc1c(-c2ccccc2)nc2ccc(Cl)cn12 | i | i | nt | i | i | nt
COc1ccccc1NC(=O)Cn1c(=O)n(CC2CCC(C(=O)NCCc3ccccc3)CC2)c(=O)c2ccccc21 (configuration not stated) | nt | nt | nt | nt | i | i
O=C(Nc1ccc2oc(-c3cccc4c(Br)cccc34)nc2c1)c1ccc(F)cc1 | nt | nt | nt | nt | i | i
COc1cc(/C=N/NC(=O)CCc2ccccc2)ccc1O | i | i | i | i | ? | i
CCOC(=O)Cn1cnc2c(cnn2-c2ccc(Cl)cc2)c1=O | i | ? | nt | i | ? | nt
O=C(CSc1nc2c([nH]c3ccccc32)c(=O)n1-c1ccc(Cl)cc1)NCc1ccccc1 | nt | nt | nt | nt | i | nt
c1ccc2c(c1)NC1(CCCCC1)n1c-2nc2ccccc21 | ? | i | i | ? | 21µM | i
CCCCCCCCNc1ncnc2ccccc12 | i | i | i | i | i | i
CC(OC(=O)c1ccc2c(=O)n3c(nc2c1)CCC3)C(N)=O (configuration not stated) | i | i | i | i | i | i
CCn1nnc2sc3c(c2c1=O)CCC(C)C3 (configuration not stated) | i | ? | i | ? | 13.5µM | i
COc1ccc2nc(Nc3nc(C)c(C(C)=O)s3)sc2c1 | ? | 2.51µM | i | 2.82µM | 4.78µM | i
COc1cccc(C(=O)NCCOc2cc(C)cc(C)c2)c1 | i | i | i | i | ? | i
CC(=O)Nc1ccc(S(=O)(=O)NC2CC2)cc1 | i | i | nt | i | i | nt
O=C(Nc1ccc2nc(-c3ccco3)c(-c3ccco3)nc2c1)N1CCCCCC1 | i | i | i | i | 21.3µM | i
O=C(NCCO)c1ccc2c3n(nc2c1)-c1ccccc1CO3 | ? | 2.8µM | nt | 0.5µM | 2.1µM | nt
CN1C(=O)C(Cc2c[nH]c3ccccc23)NC1=S (configuration not stated) | nt | nt | i | nt | nt | 13µM
Cc1cccc(OCC(=O)OCc2cc(=O)n3nc(C4CCCCC4)sc3n2)c1 | nt | nt | nt | nt | i | nt
CCOC(=O)CSCc1nc(-c2ccc(Cl)cc2)oc1C | i | i | i | i | 17µM | i
COc1cccc(/C=N/N2CCN(c3ccccc3OC)CC2)c1 | 16µM | 3.2µM | i | ? | 12µM | 13µM
Cc1ccc(S(=O)(=O)NCC(=O)N(CC(=O)NCC2CCCO2)Cc2ccco2)cc1 (configuration not stated) | i | i | i | i | i | nt
O=C(CNC(=O)c1ccccc1F)c1ccccc1 | 4.1µM | 0.45µM | nt | 0.45µM | 3.4µM | nt
Cc1ccc(C(=O)N/N=C\c2ccccn2)cn1 | i | i | nt | i | 19µM | nt
C/C(=N\NC(=S)NCc1ccccc1)c1ccc(C(C)(C)C)cc1 | i | i | i | i | i | i
Cc1cccc(NC(=S)N2N=CCC2c2ccccc2)c1 (configuration not stated) | ? | i | i | ? | 21µM | i
Cn1c(-c2ccccc2)cnc1SCc1nc2ccccc2c(=O)[nH]1 | 2.1µM | 1.4µM | i | 2.8µM | 6µM | 2.5µM
SMILES | ELG1 genotoxic | Rab9 promoter act | Luc counter | NPC1 prom act | FLuc modulator | SMN2 splice enh
O=C(O)/C(=C1\OC(=O)c2ccccc21)c1ccccc1 | i | i | i | i | 27µM | i
O=C(Nc1ccc2[nH]c(=O)c(=O)[nH]c2c1)c1cccc(F)c1 | nt | nt | nt | nt | i | ?
COc1ccccc1-c1nc(-c2ccc(Br)cc2)no1 | 3.7µM | 5µM | i | ? | 4.8µM | 16µM
Cc1ccc(CNc2ncnc3c2c(-c2ccccc2)cn3-c2ccccc2)cc1 | nt | nt | nt | nt | i | nt
Cc1ccnc(NC(=O)c2sc3ccccc3c2Cl)c1 | 0.92µM | 0.32µM | i | 0.1µM | 0.12µM | 3.2µM
CCOC(=O)c1c(C)[nH]c(C(=O)C(C)Sc2ccc(Cl)cc2)c1C (configuration not stated) | i | ? | i | i | 27µM | i
O=C(CSc1ccccn1)Nc1ccc2c(c1)C(=O)c1ccccc1C2=O | 16.4µM | 3.98µM | i | 2.82µM | ? | 10µM
CC(/C=N/NC(=O)Cc1cccs1)=C\c1ccco1 | i | ? | i | ? | ? | i
COc1ccc(C(=O)Nc2ccc(S(=O)(=O)N3CCOCC3)cc2)cc1OC | i | i | i | i | i | i
CCc1ccc(OCC(=O)N/N=C/c2ccc(OS(=O)(=O)c3ccc(C)cc3)c(OC)c2)cc1 | i | i | i | i | 5.4µM | i
CCOc1ccc(CNC(=O)Cn2cc3c(n2)-c2c(oc(C(=O)N4CCOCC4)c2C)CC3)cc1 | nt | nt | nt | nt | i | nt
CCc1ccc(C2CC(=O)Oc3c2c(=O)n(C)c2ccccc32)cc1 (configuration not stated) | nt | nt | nt | nt | ? | i
CCOc1ccccc1-c1nc(-c2ccc(-c3ccccc3)nc2OCC)no1 | nt | nt | nt | nt | i | i
COc1ccc(-c2cc3ccccc3s2)cc1[C@H]1[C@H]2C=CC[C@@H](C)[C@@H]2C(=O)N1Cc1ccccc1 | ? | 2.82µM | nt | 3.16µM | 1.35µM | nt
Cc1ccc(NC(=O)c2ccc3nc[nH]c3c2)nc1 | i | i | nt | i | i | nt
COc1ccc(CC2=C(O)c3ccccc3C(=O)C2=O)cc1 | i | i | nt | i | i | nt
O=C1N=c2ccccc2=C1c1sc(=S)n(CC2CCCO2)c1O (configuration not stated) | i | i | i | i | i | i
COc1ccc(/C=C2\CCc3ccccc3C2=O)cc1Cn1nc(C)cc1C | i | i | i | i | 13.5µM | i
O=C(Nc1ccc(C2SCCS2)cc1)c1ccccc1 | ? | 1.41µM | nt | 1.12µM | 0.849µM | nt
CCOc1ccc(/C=C/C(=O)NCc2ccccc2)cc1 | i | i | i | i | 15µM | i
O=C(NCCc1ccccc1)c1ccc2c(c1)nc1n2CCOC1 | nt | nt | nt | nt | 5.4µM | nt
Cc1ccc2sc(NC(=O)C3CC3)nc2c1C | ? | ? | nt | ? | 17µM | nt
Cc1cccnc1NC(=O)c1sc2ccccc2c1Cl | 3.66µM | 2.51µM | nt | 1.41µM | 2.69µM | nt
COc1ccc(-n2nc(C(=O)NCC(=O)N3CCN(Cc4ccccc4)CC3)c3ccccc3c2=O)c(OC)c1 | i | i | nt | i | ? | nt
CCN(CC)CCNC(=O)CCc1c(C)nc2c(c(C)nn2-c2ccc(C)c(C)c2)c1C | i | i | nt | i | i | nt
N/C(=N\OC(=O)c1ccc(Cl)cc1[N+](=O)[O-])c1ccccn1 | 20.6µM | ? | nt | ? | 3.38µM | nt
O=C(Nc1ccc(O)cc1)c1ccc2c(c1)C(=O)N(Cc1ccco1)C2=O | i | i | i | i | i | i
O=C(NCCc1cccc(Cl)c1)c1ccc(OC2CCN(Cc3ccccn3)CC2)cc1 | ? | i | nt | ? | 19µM | nt
